Our source for the activation, Potency and viability change values is PubChem BioAssay (NCATS).

Values joined by “and” are separate entries in the source; they are usually repeats but may differ in a detail not shown here. Equal entries are not always repeated. Results filed as inconclusive are left out. Active and inactive are the calls of the source.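 Rule for the calls, unless noted: active = calcium activation more than 3 SD above the typical response in the agonist read; inactive = the rest.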

Chain of Thyrotropin-releasing hormone receptor (Homo sapiens) (P34981 whole entry, looked up): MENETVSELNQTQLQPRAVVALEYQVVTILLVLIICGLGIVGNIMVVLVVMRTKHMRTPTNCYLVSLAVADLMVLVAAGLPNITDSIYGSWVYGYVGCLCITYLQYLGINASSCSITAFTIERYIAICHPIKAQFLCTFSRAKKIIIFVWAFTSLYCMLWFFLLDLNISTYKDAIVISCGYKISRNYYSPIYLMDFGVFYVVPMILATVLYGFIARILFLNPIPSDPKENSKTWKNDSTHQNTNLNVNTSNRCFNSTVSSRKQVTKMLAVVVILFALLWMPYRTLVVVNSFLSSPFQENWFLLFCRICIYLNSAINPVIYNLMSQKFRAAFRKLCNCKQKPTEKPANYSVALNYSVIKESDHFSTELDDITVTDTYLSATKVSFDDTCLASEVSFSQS

In the first assay the target is Thyrotropin-releasing hormone receptor (Homo sapiens) (UniProt P34981). The assay is described as follows: qHTS for Small Molecule Agonists and Allosteric Enhancers of Human TRH Receptor: Validation Screen for Agonists (AID 493127).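 Note: intracellular calcium rise by fluo-8 fluorescence before TRH EC20 addition; 0% is about no effect.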 Conditions: TRH receptor agonist cell assay; at 2 µM; stronger effect = higher value. An outline of the steps:
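Gq-coupled calcium mobilization in TRHR cells after compound addition, monitored kinetically with fluo-8 dye on an FDSS reader.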
On to `O=C(O)CCC(=O)N1CCCC1C(=O)O` (configuration not stated), for which the activation was -0.312% (inactive).
Same read-out and setting: the figure for `C=C(C)C1CC=C(C(=O)O)CC1` (configuration not stated) is 1.12% (inactive).
Consider `NCC(O)C1CCCCCCC1` (configuration not stated), for which the activation was 1% (inactive).
The same measure, in the same setting: then `NC(=O)CNCCC(c1ccccc1)c1ccccc1`, with 1.81% (inactive); and `COc1ccccc1N1CCN(CCCNc2c(C)c(=O)n(C)c(=O)n2C)CC1`, with 0.0625% (inactive).
For the molecule `C[C@@]1(C2CCCC2)Cc2cc(OCC(=O)O)c(Cl)c(Cl)c2C1=O`, the activation is 1.25% (inactive).
As for `N[C@@H](CS(=O)O)C(=O)O`, the activation was 0.688% (inactive).
On the same count and under the same terms, the figure for `COC(=O)C(C)(N)Cc1ccc(O)cc1` (configuration not stated) is 0.125% (inactive); for `O=C(O)/C(=C/c1c(C(=O)O)[nH]c2cc(Cl)cc(Cl)c12)c1ccccc1` it is 1.12% (inactive).
The same measure, in the same setting: the figure for `Cn1c(=O)[nH]c2ncn(C)c2c1=O` is 0.188% (inactive); for `CCCCCCCCCCCCCCCCCCOC[C@H](COP(=O)([O-])OCC[N+](C)(C)C)OC` it is 0.938% (inactive).
Same read-out and setting: then `O=C(O)/C=C/c1ccc(O)c(O)c1`, with 0.25% (inactive).
Regarding `N[C@@H](Cc1ccc(O)c(I)c1)C(=O)O`, the activation was 1.19% (inactive).
The same measure, in the same setting: the figure for `NC(=O)c1cc[n+](CC2=C(C(=O)O)N3C(=O)[C@@H](NC(=O)[C@@H](c4ccccc4)S(=O)(=O)[O-])[C@H]3SC2)cc1` is 13.1% (inactive); for `O=[N+]([O-])c1cccc2cn[nH]c12` it is 0.5% (inactive); for `c1ccc2nc(C3=NCCN3)ccc2c1` it is 0.0625% (inactive).
The same measure, in the same setting: then `COc1ccccc1N1CCN(CCCCNC(=O)c2ccc3ccccc3c2)CC1`, with 3% (inactive); and `O=c1onc2n1-c1cc(Br)ccc1OC2`, with 1.75% (inactive).
Same read-out and setting: the figure for `CC(C)NC[C@H](O)COc1ccc(CC(N)=O)cc1` is 0.25% (inactive) and -0.125% (inactive).
On to `NC(N)=NC(N)=Nc1ccccc1`, for which the activation was 0.75% (inactive).
On to `C#CCn1c(=O)c2c(ncn2C)n(C)c1=O`, for which the activation was 0.938% (inactive).
Same read-out and setting: then `O=C(OCCN1CCOCC1)C1(c2ccccc2)CCCCC1`, with -4.62% (inactive); and `CO/N=C(\C(=O)N[C@@H]1C(=O)N2C(C(=O)O)=C(CSc3nc(=O)c(O)nn3C)CSC12)c1csc(N)n1` (some centres not stated), with 1.12% (inactive).
Same read-out and setting: the figure for `Nc1ccc(-c2nc3ccc(-c4nc5ccc(N)cc5[nH]4)cc3[nH]2)cc1` is 1% (inactive); for `CCC(=O)N1CCN(C(=O)c2ccccc2)CC1` it is 1.38% (inactive).
`Nc1ccc(N2C(=O)c3ccccc3C2=O)c(Cl)c1`: the activation was -4.94% (inactive).
Same read-out and setting: the figure for `NC(N)=N[C@@H](CCC(=O)O)C(=O)O` is 0.0625% (inactive); for `CC1CCN(CC[C@H]2CCCN2S(=O)(=O)c2cccc(O)c2)CC1` it is 2.44% (inactive); for `Cc1nc(N=Nc2ccc(S(=O)(=O)O)cc2S(=O)(=O)O)c(COP(=O)(O)O)c(C=O)c1O` it is 0.938% (inactive).
The same measure, in the same setting: then `CC(C)Cn1c(=O)n(C)c(=O)c2[nH]cnc21`, with 0.875% (inactive); and `NCCCNCCCCNCCCN`, with 0.688% (inactive).
On the same count and under the same terms, the figure for `CCCCCCCCCC[Si](C)(C)CCC(=O)NC(Cc1ccc(C)cc1)c1ccccc1` (configuration not stated) is 0.812% (inactive).
On to `CNc1ncnc2c1ncn2[C@H]1C[C@H](OP(=O)(O)O)[C@@H](COP(=O)(O)O)O1`, for which the activation is 1.25% (inactive).
In the case of `NCCS(=O)O`, the activation is 1.19% (inactive).
`N=C(N)SCCN`: the activation is 0.688% (inactive).
Same read-out and setting: the figure for `NC1(C(=O)O)CC1` is 0.688% (inactive); for `O=C(O)c1cc(=O)cc(C(=O)O)[nH]1` it is 0.75% (inactive); for `c1ccc(C2CN3CCSC3=N2)cc1` (configuration not stated) it is -0.188% (inactive).

Tested on in a further assay: not listed separately
The assay is described as follows: Nrf2 qHTS screen for inhibitors: Validation (AID 493153; active = well fitted inhibition curve with a large enough effect in the main read-out, with a control signal flat, not every such curve was filed as active). Conditions: A549 ARE-Fluc reporter, 18-24 h; Potency: luciferase luminescence; viability change: measured here: cytotoxicity max response; luciferase luminescence, at 46.1 µM (top of the series). In a few lines: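 Dose-response validation uses reporter A549 cells with firefly luciferase under an antioxidant response element. Compounds stay on cells 18-24 h at 37°C, and luminescence indicates Nrf2-driven transcription.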
On to `O=C(O)CCC(=O)N1CCCC1C(=O)O` (configuration not stated), for which the Potency result was “inactive” and the viability change was -2.91%.
As to `C=C(C)C1CC=C(C(=O)O)CC1` (configuration not stated), the Potency result was “inactive” and the viability change stood at 1.77%.
The matching figures for `NCC(O)C1CCCCCCC1` (configuration not stated): “inactive” and 3.56%.
For `NC(=O)CNCCC(c1ccccc1)c1ccccc1`, in that order: “inactive” and 12.7%.
For `COc1ccccc1N1CCN(CCCNc2c(C)c(=O)n(C)c(=O)n2C)CC1`, in that order: “inactive” and 3.58%.
Take `C[C@@]1(C2CCCC2)Cc2cc(OCC(=O)O)c(Cl)c(Cl)c2C1=O`: the Potency result is “inactive” and the viability change was -4.41%.
The matching figures for `N[C@@H](CS(=O)O)C(=O)O`: “inactive” and -0.201%.
For `COC(=O)C(C)(N)Cc1ccc(O)cc1` (configuration not stated), in that order: “inactive” and -3.06%.
The matching figures for `O=C(O)/C(=C/c1c(C(=O)O)[nH]c2cc(Cl)cc(Cl)c12)c1ccccc1`: “inactive” and 4.57%.
As to `Cn1c(=O)[nH]c2ncn(C)c2c1=O`, the Potency result is “inactive” and the viability change is 1.53%.
For `O=C(O)/C=C/c1ccc(O)c(O)c1`, in that order: “inactive” and 3.15%.
The matching figures for `N[C@@H](Cc1ccc(O)c(I)c1)C(=O)O`: “inactive” and -2.22%.
Take `NC(=O)c1cc[n+](CC2=C(C(=O)O)N3C(=O)[C@@H](NC(=O)[C@@H](c4ccccc4)S(=O)(=O)[O-])[C@H]3SC2)cc1`: the Potency entry is “inactive” and the viability change came out at 3.59%.
The matching figures for `O=[N+]([O-])c1cccc2cn[nH]c12`: “inactive” and -18.2%.
The matching figures for `c1ccc2nc(C3=NCCN3)ccc2c1`: “inactive” and 1.31%.
With `COc1ccccc1N1CCN(CCCCNC(=O)c2ccc3ccccc3c2)CC1`, the Potency entry is “inactive” and the viability change amounted to 4.82%.
For `O=c1onc2n1-c1cc(Br)ccc1OC2`, in that order: “inactive” and -3.61%.
For `CC(C)NC[C@H](O)COc1ccc(CC(N)=O)cc1`, in that order: “inactive” and -0.176%.
For `NC(N)=NC(N)=Nc1ccccc1`, in that order: “inactive” and -4.42%.
Consider `C#CCn1c(=O)c2c(ncn2C)n(C)c1=O`, for which the Potency result is “inactive” and the viability change came out at 4.85%.
On to `O=C(OCCN1CCOCC1)C1(c2ccccc2)CCCCC1`, for which the Potency result is “inactive” and the viability change is -0.582%.
On to `CO/N=C(\C(=O)N[C@@H]1C(=O)N2C(C(=O)O)=C(CSc3nc(=O)c(O)nn3C)CSC12)c1csc(N)n1` (some centres not stated), for which the Potency result is “inactive” and the viability change stood at 3.25%.
For `Nc1ccc(-c2nc3ccc(-c4nc5ccc(N)cc5[nH]4)cc3[nH]2)cc1`, in that order: “inactive” and -10.2%.
The matching figures for `CCC(=O)N1CCN(C(=O)c2ccccc2)CC1`: “inactive” and 1.55%.
For `Nc1ccc(N2C(=O)c3ccccc3C2=O)c(Cl)c1`, in that order: “inactive” and -6.09%.
Regarding `NC(N)=N[C@@H](CCC(=O)O)C(=O)O`, the Potency result was “inactive” and the viability change turned out to be 6.59%.
As to `CC1CCN(CC[C@H]2CCCN2S(=O)(=O)c2cccc(O)c2)CC1`, the Potency result was “inactive” and the viability change turned out to be 8.25%.
In the case of `Cc1nc(N=Nc2ccc(S(=O)(=O)O)cc2S(=O)(=O)O)c(COP(=O)(O)O)c(C=O)c1O`, the Potency result was “inactive” and the viability change was -3.73%.
For `CC(C)Cn1c(=O)n(C)c(=O)c2[nH]cnc21`, in that order: “inactive” and 1.08%.
For `NCCCNCCCCNCCCN`, in that order: “inactive” and -11.3%.
As to `CCCCCCCCCC[Si](C)(C)CCC(=O)NC(Cc1ccc(C)cc1)c1ccccc1` (configuration not stated), the Potency entry is “inactive” and the viability change was -1.11%.
For `CNc1ncnc2c1ncn2[C@H]1C[C@H](OP(=O)(O)O)[C@@H](COP(=O)(O)O)O1`, in that order: “inactive” and -10.4%.
Turning to `NCCS(=O)O`, the Potency result is “inactive” and the viability change worked out at 6.69%.
For `N=C(N)SCCN`, in that order: “inactive” and 0.333%.
The matching figures for `NC1(C(=O)O)CC1`: “inactive” and 4.01%.
Regarding `O=C(O)c1cc(=O)cc(C(=O)O)[nH]1`, the Potency entry was “inactive” and the viability change was -5.74%.
For `c1ccc(C2CN3CCSC3=N2)cc1` (configuration not stated), in that order: “inactive” and 5.53%.
